Laboratory results: PubChem BioAssay AID598 (SRMLSC, 2007)
About 5,100 (6%) of roughly 85,000 compounds were called active. For the sample, actives were picked, then their nearest neighbours and some compounds at random. A number with no mark means an inactive call.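 How the source made its calls: active means viability at or below 40%; inactive means viability above 40%.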

Assay: H69AR cell viability reduction – human, 86K library, primary screen (AID 598);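 further: multidrug resistant small cell line overexpressing MRP-1 efflux transporter; 100% = mean luminescence of untreated control wells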
Conditions: H69AR lung tumor viability, ATP luminescence, 72 h; at 10 µM; stronger effect = lower value

Compound | viability
Cc1cc(NC(=O)CSc2nc(C(C)C)nc3sc4c(c23)CCC(C)C4)no1 (configuration not stated) | 6.01% (active)
CC(C)C(=O)Nc1ccc2c(c1)oc1ccccc12 | 55.1%
OC(COc1cccc2ccccc12)CN1CCN(c2ccccn2)CC1 (configuration not stated) | 86.3%
CCOC(=O)c1[nH]c(C)c(C(=O)OCC(=O)N2c3ccccc3CC2C)c1C (configuration not stated) | 87%
O=C(O)CSCC(=O)Nc1cccc(C(F)(F)F)c1 | 96.6%
CCOc1ccc2[nH]c(=O)c(CN(Cc3nnnn3CCc3ccccc3)CC3CCCO3)cc2c1 (configuration not stated) | 85.5%
CCCCNC(=O)CSc1nc2n[nH]c(C)c2c(=N)n1-c1cccc(Cl)c1C | 15.5% (active)
CC1=CC(C)(C)NC(=S)N1c1ccccc1 | 98.5%
CCn1c(SCC(=O)NCC2CCCO2)nc2cc(S(=O)(=O)N3CCCCC3)ccc21 (configuration not stated) | 96.9%
CC(=O)N1CCN(c2cccc(C)c2C)CC1 | 107%
O=C(Nc1nncs1)c1cccc(S(=O)(=O)N2CCCCC2)c1 | 94.8%
CCCc1nc2ccccc2c(=O)n1/N=C/c1ccc(O)c(O)c1 | 15.8% (active)
C=CCNC(=O)c1cc2nc(C3CC3)cc(C(F)F)n2n1 | 91.1%
CC(=O)Nc1ccc(OCC(O)CN2CCN(c3ccccc3Cl)CC2)cc1 (configuration not stated) | 100%
CCCC(NS(=O)(=O)c1ccc(OC)cc1)C(=O)O (configuration not stated) | 104%
O=C1Nc2cc(Cl)c(Cl)cc2N(O)N1c1cc(Cl)cc(Cl)c1 | 102%
CC1=C/C(=N\OS(=O)(=O)c2ccccc2)C=CC1=O | 0.69% (active)
O=C1NC(Nc2nc3ccccc3s2)(C(F)(F)F)C(=O)N1C1CCCCC1 (configuration not stated) | 13.4% (active)
O=C(Nc1ncc2c(n1)CC(c1ccco1)CC2=O)c1ccc(Cl)cc1 (configuration not stated) | 80.7%
C=CCOC(=O)C1=C(C)NC(SCC(=O)OCC)=C(C#N)C1c1ccc(C)cc1 (configuration not stated) | 61.6%
CCCn1c(C)cc(C(=O)COC(=O)c2c(C)nn(-c3ccccc3)c2C)c1C | 100%
CC1CC2=C(CC1/C=N/NC(N)=S)C(C)(C)CCC2 (configuration not stated) | 2.3% (active)
O=C(OCc1ccccc1F)c1ccc2c(c1)OCCO2 | 91.2%
CCC(=O)Nc1ccc(C(=O)Nc2cccc(OC)c2)cc1 | 64.6%
Cc1cccc(-n2nc3c(c2NC(=O)c2ccc(Br)o2)CSC3)c1C | 59.7%

Compound | viability
CN1CCN(C(=O)Cn2c(C(F)(F)F)nc3ccccc32)CC1 | 96.4%
O=S(=O)(NN=C1CCCCCCC1)c1ccc(Br)cc1 | 88.9%
COc1ccc(C2C(C(C)=O)=C(O)C(=O)N2Cc2cccnc2)cc1 (configuration not stated) | 99.2%
O=C(NCc1ccco1)c1ccc(Cn2c(=O)c3sccc3n(Cc3ccc(F)cc3)c2=O)cc1 | 82.3%
O=C(OC1CCOC1=O)c1ccc(-c2nc3ccccc3s2)s1 (configuration not stated) | 92.7%
COCCNC(=O)Cn1cc(C(=O)c2cccs2)c2ccccc21 | 88.3%
COc1cccc(NC(=O)Cc2ccc(C)cc2)c1 | 97.9%
CCOc1ccccc1Nc1nnc(SCC(=O)Nc2cc(C)on2)s1 | 71.1%
O=C1N=C(N2CCCC2)S/C1=C\c1cccc(Br)c1 | 36.9% (active)
CCOc1ccccc1NC(=O)C1CCCN(C(=O)Nc2ccccc2)C1 (configuration not stated) | 61.5%
COc1cc2c(cc1OC)C(C(=O)NCc1ccco1)C1c3ccccc3CCN1C2=O (configuration not stated) | 92.7%
COc1ccc(N2CCN(Cc3ccc(Br)s3)CC2)cc1 | 65.6%
CCCCOC(=O)Cn1c(=O)n(CC(=O)OCCCC)c2cc(C)ccc21 | 99.5%
O=C(CSCc1c(F)cccc1Cl)NCC1CCCO1 (configuration not stated) | 90.5%
CC1(C)C2CCC13CS(=O)(=O)NC3C2 (configuration not stated) | 91.1%
O=C(c1ccc2c(c1)OCO2)N1CCOCC1 | 96.2%
Cc1cccc(NC(=O)N(Cc2cc3cc(C)cc(C)c3[nH]c2=O)CC2COCCO2)c1 (configuration not stated) | 47%
CCCNC(=O)N1CCN(C(=O)NCCC)CC1 | 104%
Cc1cc2nnc(SCC(=O)N3CCN(c4ccccc4)CC3)n2c(N)n1 | 64.4%
Cc1[nH]n(-c2ccc([N+](=O)[O-])cc2)c(=O)c1C=NCCN1CCN(C(=O)c2ccccc2F)CC1 | 39.4% (active)
CCOC(=O)c1[nH]c2c(c1C)C(=O)CC(c1ccc(N(C)C)cc1)C2 (configuration not stated) | 100%
O=C1c2ccccc2S(=O)(=O)N1CC(O)Cn1c2ccccc2c2ccccc21 (configuration not stated) | 92.4%
COc1ccc(C(=O)Nc2ccc(S(=O)(=O)NC(C)C)cc2)cc1 | 97.9%
CCCc1nc2scc(-c3ccc(C)cc3)c2c(=O)n1N | 46.1%
Cc1nn(Cc2ccccc2)c2c1C(c1ccccc1)C(C#N)=C(N)O2 (configuration not stated) | 76.3%

Compound | viability
CNc1nc(SC)nc(N(C#N)CC(=O)OC)n1 | 92.4%
CCCC(=O)Nc1ccc(C(=O)NCCCn2ccnc2)cc1 | 15.8% (active)
CCN(c1ccccc1)S(=O)(=O)c1ccc(NC(=O)C(C)(C)C)cc1 | 34.8% (active)
COc1ccccc1NC(=O)/C=C/C(N)=O | 2.11% (active)
Cc1ccc2cc(C#N)c(SCC(=O)NCC3CCCO3)nc2c1C (configuration not stated) | 91.2%
CC(C)Cc1nc(N2CCOCC2)c(C#N)c2c1CCC2 | 89.6%
CCn1c2ccccc2c2cc(NC(=S)N3CCOCC3)ccc21 | 20.1% (active)
CCCc1nnc(NC(=O)c2cccs2)s1 | 102%
Fc1ccc2nc(Nc3nc4c(s3)CCCC4)sc2c1 | 36.1% (active)
O=C1C2C3C=CC(C4CC34)C2C(=O)N1/N=C/c1ccc(-c2ccccc2[N+](=O)[O-])o1 (configuration not stated) | 86.5%
O=C(c1cccc2ccccc12)N1CCN(c2ccccc2F)CC1 | 56%
Cc1ccccc1-n1c(SCC(=O)NCc2cccs2)nnc1-c1ccncc1 | 89.8%
Cc1ccc2cc(CCNC(=O)c3c(-c4ccccc4Cl)noc3C)c(=O)[nH]c2c1 | 86.2%
COCCCn1c2nc3ccccc3nc2c2c(=O)n(Cc3ccc(Cl)cc3)c(C)nc21 | 64.8%
COc1ccc(C2CC(=O)n3c(nc4ccccc43)S2)cc1OC (configuration not stated) | 115%
CC(C)Cn1c(CN(Cc2ccccc2)Cc2ccccc2)nc2c1c(=O)n(C)c(=O)n2C | 61.6%
CCCn1nnc(NC(=O)COc2ccc(CC)cc2)n1 | 95.5%
CCOC(=O)C1=C(C)N=c2s/c(=C\C(=O)OC)c(=O)n2C1c1ccc(OC)cc1 (configuration not stated) | 10.6% (active)
O=C(OC1CCCCC1=O)c1cccc(S(=O)(=O)NCc2ccccc2)c1 (configuration not stated) | 68.2%
COc1ccc(NC(=O)c2cccc(NC(=O)c3ccco3)c2)c(OC)c1 | 88.5%
Cc1nnc(NC(=O)CSc2nccn2-c2cccc(C)c2C)s1 | 29.5% (active)
O=C(NCc1ccccc1Cl)c1csc2c1CCCCC2 | 97.3%
CCN(CC)C(=O)CC1(c2ccccc2OC)CCOC(C(C)C)C1 (configuration not stated) | 86.8%
CCS(=O)(=O)c1ccc2oc(SCC(=O)N3c4ccccc4CC3C)nc2c1 (configuration not stated) | 63.3%
COc1ccc(C2CC(c3ccc(C)cc3)Nc3ncnn32)cc1 (configuration not stated) | 91.5%

Compound | viability
CCOc1ncccc1C(=O)OCc1cn2cc(Cl)ccc2n1 | 35.2% (active)
CNC(=O)CSc1nnc(CCc2ccccc2)n1-c1ccccc1 | 83.2%
CCOC(=O)c1cnc(SCC(=O)NCc2ccco2)nc1N | 91.3%
COC(=O)c1cc(NC(=O)CC2C(=O)NCCN2C(=O)c2ccc(F)cc2)cc(C(=O)OC)c1 (configuration not stated) | 80%
CCOC(=O)C1=C(CSc2nnnn2C)N(C)C(=O)NC1c1ccccc1 (configuration not stated) | 93.1%
Cc1ccccc1NC(=O)c1cnn(-c2ccccc2)c1NC(=O)c1ccco1 | 84.4%
CCOC(=O)c1cc2ccccc2nc1C | 101%
CC1(C)Cc2cccc(OCC(N)=O)c2O1 | 102%
CC(C)(C)C(=O)Cn1c(NCCO)nc2ccccc21 | 98%
Cc1cccc(NC(=O)CN2CCCN(S(=O)(=O)c3ccc(Br)s3)CC2)c1 | 35.9% (active)
COc1ccc(N2CCN(C(=O)CCc3nc(-c4ccc(C)cc4)no3)CC2)cc1 | 98.4%
Cc1nc2ccc(C(=O)O)cc2[nH]1 | 91.7%
Cc1ccccc1NC(=O)Cc1nnc(SCC(=O)N2CCN(c3ccccc3)CC2)n1C | 94%
O=C(O)c1ccc(COCC(F)(F)F)cc1 | 98.2%
CCOc1ccc2[nH]c(=O)c(CN(Cc3nnnn3Cc3ccccc3)CC3CCCO3)cc2c1 (configuration not stated) | 34.3% (active)
CCOc1ccc2c(c1)C(c1ccc(C)cc1)=NNC(c1ccc(C)cc1)=N2 | 21% (active)
O=C(CCS(=O)(=O)c1cccc2nsnc12)N1CCN(c2ccccc2F)CC1 | 91%
Cc1cc(Cl)c(S(=O)(=O)N(C)C)cc1OCC(N)=O | 96%
Cc1cc(C)nc(N2CCN(c3ncnc4c3oc3ccccc34)CC2)n1 | 103%
Cn1c(COc2ccc(Cl)cc2)nc2ccccc2c1=O | 77.5%
c1ccc(Nc2nc(N3CCOCC3)c3ccccc3n2)cc1 | 95.8%
O=c1c2ccccc2nc(N/N=C/c2ccccc2)n1O | 46.3%
